Compounds without any hit were thinned out: in the full panel of roughly 83,000, 20% have a hit.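 Note: values are percent growth. 100 is the growth of untreated cells, values between 100 and 0 indicate rising inhibition; between -100 and 0 indicates cell death.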 Values without a mark were called inactive. Calls of active or inactive are those of the source. Rule for the calls: active = growth percent below 10; inactive = the rest.
Legend:
Assay in all cases: NCI-60 one-dose screen, 48 h (100 = growth as untreated, 0 = no growth, -100 = all killed)
Settings in all cases: 10 µM
RPMI-8226 leukemia = system: RPMI-8226 leukemia
OVCAR-8 ovarian = system: OVCAR-8 ovarian
OVCAR-5 ovarian = system: OVCAR-5 ovarian
OVCAR-4 ovarian = system: OVCAR-4 ovarian
SK-OV-3 ovarian = system: SK-OV-3 ovarian
IGROV1 ovarian = system: IGROV1 ovarian
OVCAR-3 ovarian = system: OVCAR-3 ovarian
HS 578T breast = system: HS 578T breast
NCI/ADR-RES ovarian = system: NCI/ADR-RES ovarian
T-47D breast = system: T-47D breast
BT-549 breast = system: BT-549 breast
MDA-MB-435 melanoma = system: MDA-MB-435 melanoma
SW-620 colon = system: SW-620 colon
HCT-116 colon = system: HCT-116 colon
HCC-2998 colon = system: HCC-2998 colon
KM12 colon = system: KM12 colon
MDA-MB-468 breast = system: MDA-MB-468 breast
MCF7 breast = system: MCF7 breast

Compound	growth (RPMI-8226 leukemia)	growth (OVCAR-8 ovarian)	growth (OVCAR-5 ovarian)	growth (OVCAR-4 ovarian)	growth (SK-OV-3 ovarian)	growth (IGROV1 ovarian)	growth (OVCAR-3 ovarian)	growth (HS 578T breast) [%]	growth (NCI/ADR-RES ovarian)	growth (T-47D breast)	growth (BT-549 breast)	growth (MDA-MB-435 melanoma)	growth (SW-620 colon)	growth (HCT-116 colon)	growth (HCC-2998 colon)	growth (KM12 colon)	growth (MDA-MB-468 breast)	growth (MCF7 breast)
O=C(CSc1ccc(-c2ccc(Cl)cc2)nn1)Nc1ccc(Cl)c(C(F)(F)F)c1	66.8%	76.4%	79.6%	76.1%	75.4%	70.9%	69.3%	70.6	27.9%	58.3%	74.6%	0.967% (active)	36%	50.7%	69.5%	43.3%	16.5%	
O=C(Nc1cccc(-c2cn(-c3ccc4oc(=O)ccc4c3)nn2)c1)Nc1cc(C(F)(F)F)cc(C(F)(F)F)c1	6.66% (active)	34.6%	66.4%	7.53% (active)	36.5%	29.9%	16.2%	27.7	50.4%	-0.405% (active)	3.59% (active)	49%	56.6%	29.1%	33.1%	33.2%	-23.3% (active)	
COc1ccc(/C=N/N=C(\C)c2ccc3c(c2)Nc2ccccc2S3)cc1O	28.3%	62.8%	71.4%	41.7%	87.3%	70.1%	72.8%	73.7	34.8%	21.5%	40.1%	34.7%	68.5%	38.7%	51.2%	39.2%	0.0526% (active)	11.9%
COc1ccc(CCN2C(=O)/C(=C/c3csc(C#N)n3)SC2=S)cc1	-0.42% (active)	-5.34% (active)	76.7%	38.4%	96.3%	26.8%	-39% (active)	16.9	47%	-5.27% (active)	-44.6% (active)	-23.6% (active)	-14.6% (active)	-63.2% (active)	-32.8% (active)	-61.4% (active)	-67.2% (active)	
C=CC(=O)Nc1ccc(C(=O)/C=C/c2ccc(N(C)CCF)cc2)c(O)c1	3.47% (active)	-45.8% (active)	-49.3% (active)	19.8%	3.61% (active)	-53.5% (active)	-69% (active)	19.7	0.782% (active)	5.88% (active)	-65% (active)	-46.7% (active)		-66.2% (active)	-78.4% (active)	-82.6% (active)	-73.6% (active)	-19.5% (active)
CN1CCN(c2ccc(Nc3nc(NCCCNC(=O)C4CCCCC4)c4sccc4n3)cc2)CC1	-12.3% (active)	57.5%	67.3%	48.9%	98%	76.9%	33.4%	42.9	74.3%	36.6%	69.1%	34%	40%	30.8%	59.5%	63.7%	49.1%	
CN1CCN(c2ccc(Nc3nc(NCCCNC(=O)c4ccc(F)cc4)c4sccc4n3)cc2)CC1	-22.5% (active)	47.5%	78.2%	80.1%	102%	77.8%	61.6%	84.1	76.2%	51.5%	108%	51.1%		33.5%	66.4%	53.7%	59.1%	31%
O=C1NC(=NC2CCCCCC2)N/C1=C\c1ccc2ncoc2c1	35.9%	27.3%	50.3%	62%	24.4%	34.6%	-3.02% (active)	42	41.1%	18.9%	9.37% (active)	37.8%	11.3%	23.5%	68.8%	30%	-3.48% (active)	
CCCCCc1ccc(S(=O)(=O)N(C(C)=O)c2cc(-c3csc(N(C)C(C)=O)n3)ccc2N2CCN(C)CC2)cc1	-24.8% (active)	41.2%	57.6%	62%	96%	68.2%	44.7%	35.7	47.9%	30.4%	73.9%	-97.4% (active)	-77.9% (active)	-87.8% (active)	-67.8% (active)	15.7%	20.9%	

Reference: PubChem BioAssay (NCI)
